# In PubChem BioAssay (NCI):
# The panel holds about 83,000 compounds, 20% with a hit somewhere; the sample as a whole holds those more often.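 Each cell line was grown in a 96-well plate and treated with one concentration of compound for 48 hours. Values below 10 were considered active.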 Activity calls are given as the source filed them.
# Test system: SW-620 colon
# Test: NCI-60 one-dose screen, 48 h (100 = growth as untreated, 0 = no growth, -100 = all killed)
# Settings: 10 µM unless noted
row,Structure (SMILES),growth
1,CS(=O)(=O)Nc1cc(-c2ccc3ncnc(Nc4c(Cl)ccc5c4OCO5)c3c2)cnc1Cl,2.07% (active)
2,O=C(Nc1cc(Cl)ccc1O)c1ccc(Nc2ccnc(C(F)(F)F)c2)cc1,40.2% (inactive)
3,Cc1cccc(N2CCN(CC(O)COc3ccc(Cl)cc3)CC2)c1 (centres undefined),103% (inactive)
4,OCCOCCN(Cc1ccccn1)Cc1cc(I)cc(I)c1O,95.5% (inactive)
5,COc1ccc(C2c3sc4c(F)cccc4c3Oc3nc[nH]c(=O)c32)cc1 (centres undefined),89.7% (inactive)
6,N#Cc1cccc(F)c1,109% (inactive)
7,C=C(C)[C@@H]1CC[C@]2(C(=O)NCC#CCN3CCN(C)CC3)CC[C@]3(C)[C@H](CC[C@@H]4[C@@](C)(CCC#N)[C@H](C(=C)C)CC[C@]43C)[C@@H]12,45.5% (inactive)
8,O=C(O)c1[nH]c(=O)[nH]c(=O)c1[N+](=O)[O-],109% (inactive)
9,O=c1c2cc(-c3ccccc3)sc2nc2sc(-c3ccccc3)nn12,103% (inactive)
10,CCOC(=O)c1c(C)nc2c(c1N)CC(=O)N2Cc1cc(F)cc(Cl)c1,103% (inactive)
11,COc1ccc(C(=S)N2CCN(c3ccccc3Cl)CC2)cc1OC,106% (inactive)
12,C#Cc1cccc(Nc2ncnc3ccc(-c4cnc(N)nc4)cc23)c1,60.9% (inactive)
13,Cc1ccc(/C=C2\CN(C(=O)OC(C)(C)C)C/C(=C\c3ccc(C)cc3)C2=O)cc1,5.21% (active)
14,COC(=O)/C(CCC=C(C)C)=C1\[C@@H](OC(C)=O)C[C@@]2(C)[C@H]1C[C@@H](O)[C@H]1[C@@]3(C)CC[C@H](NCCN)[C@@H](C)[C@@H]3CC[C@@]12C,85.4% (inactive)
